KB-3-1 cytotox – qHTS assay for MDR1-selective chemotherapeutics: Primary screen using the parental adenocarcinoma cell KB-3-1; KB-3-1 viability, CellTiter-Glo ATP luminescence, 72 h; Potency, µM (doses to about 46.1 µM), usual class: cytotoxic; 400,000 tested, 1.4% active; AID 1347075, 2019; also: % is scaled to controls: 0 for no effect and ±100 for the full control effect; nearly all actives have a fitted effect of over 60% in size
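Luminescent ATP read-out (CellTiter-Glo) measures survival of drug-naive KB-3-1 cells after 72 h compound exposure at 37 °C. Titration series was screened from lowest to highest concentration, with DMSO vehicle plates as background controls.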
HT1080-NT tox – qHTS for induction of synthetic lethality in tumor cells producing 2HG: qHTS for the HT-1080-NT fibrosarcoma cell line | 360,000 tested, 1.6% active | Potency, µM (doses to about 46.1 µM), for the others: top-dose activity, negative = less viability, usual class: cytotoxic | HT-1080-NT fibrosarcoma viability, CellTiter-Glo ATP luminescence, 48 h;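 also: NT is the 2HG producing partner of a matched IDH1 knockdown line; 0% = DMSO-treated cells and -100% = media-only wells without cells; nearly all actives have a fitted effect of over 55% in size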
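Luminescent CellTiter-Glo readout after 48 hours of compound exposure at 37 degrees C defined viability of HT-1080-NT cells. Activity was normalized to DMSO wells and cell-free media wells; concentration-response curves were fitted and assigned curve classes.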
HT1080 IDH1KD tx – qHTS for induction of synthetic lethality in tumor cells producing 2HG: qHTS for the HT-1080-IDH1KD cell line. HT-1080 IDH1 knockdown viability, ATP luminescence, 48 h. Potency, µM (titrated, usually from 46.1 µM), for inactives: at the top dose activity, negative = toxicity, hits mostly cytotoxic. 360,000 tested, 2% active. AID 686971, 2013;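 also: 0% = DMSO wells and -100% = cell-free medium wells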
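After a 2 h attachment period, IDH1KD HT-1080 cells took pin-transferred compound for 48 h at 37 °C; ATP-based luminescence after 10 min room-temperature reagent incubation reported viability.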
KB-V1 cytotox – qHTS assay for MDR1-selective chemotherapeutics: Primary screen using the drug-selected MDR subline cells KB-V1; KB-V1 MDR cells viability, CellTiter-Glo, 72 h; Potency, µM (titrated, usually from 46.1 µM), actives largely listed as cytotoxic; 400,000 tested, 3.4% active; also: % is scaled to controls: 0 for no effect and ±100 for the full control effect; nearly all actives have a fitted effect of over 60% in size
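Luminescent ATP read-out (CellTiter-Glo, 10 min) measures survival of drug-selected KB-V1 MDR cells after 72 h, 37 degrees C compound exposure. Medium: phenol-red-free DMEM, 10% FBS. Values from fitted concentration-response curves.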
MCF10A rereplic – A quantitative high throughput screen for small molecules that induce DNA re-replication in MCF 10a normal breast cells. MCF 10A DNA re-replication, Hoechst nuclear intensity, 48 h. Potency, µM (highest dose often 46.1 µM), without a hit: top-dose activity, positive = re-replication, usual class: activators. 350,000 tested, 2.9% active; also: % of control where 0% means no effect; nearly all actives have a fitted effect of over 50% in size
SW480 rereplic – A quantitative high throughput screen for small molecules that induce DNA re-replication in SW480 colon adenocarcinoma cells; SW480 DNA re-replication, Hoechst DNA content imaging, 48 h; Potency, µM (top dose mostly 46.1 µM), without a hit: top-dose re-replication activation, usual class: activators; 340,000 tested, 1.8% active; AID 624297, 2012; also: % of control where 0% means no effect; nearly all actives have a fitted effect of over 55% in size
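Treated cells incubate 48 hr (37 C, 5% CO2), are stained 40 min with Hoechst, and nuclear fluorescence is enumerated; a rise in nuclei with high DNA signal marks re-replication.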
Starred values were filed as active, the others as inactive; ! = not active in a repeat; [ ] = remark or other dose. Most compounds without a hit are left out; they make up all but 8% or so of the library. Calls follow the shape of the dose curve; as a rule, active = well fitted curve in the direction sought with a large enough effect; inconclusive = small, poorly fitted or top-dose-only effect, or another doubt; inactive = no such curve, though single readings can be large; an effect the other way counts as inactive or inconclusive. Potency is read from the fitted curve at half-maximal effect.

For COc1ccc(C(=O)/C=C/C(=O)N(CC(=O)NCCC(C)C)Cc2cccs2)c(O)c1 the results were KB-3-1 cytotox inactive, HT1080-NT tox -2%, HT1080 IDH1KD tx -16%, KB-V1 cytotox 10µM*, MCF10A rereplic -2% and SW480 rereplic inconclusive.
`Cc1cccc(-n2ncc3c(Nc4c(C)n(C)n(-c5ccccc5)c4=O)ncnc32)c1` gave KB-3-1 cytotox inactive, HT1080-NT tox 0%, HT1080 IDH1KD tx -10%, KB-V1 cytotox 21µM*, MCF10A rereplic -7% and SW480 rereplic 4%.
`CCOC(=O)C1=C(C)NC(=O)NC1c1cn(-c2ccccc2)nc1-c1cccs1` (centres undefined) gave KB-3-1 cytotox inactive, HT1080-NT tox inconclusive, HT1080 IDH1KD tx inconclusive, KB-V1 cytotox 21µM*, MCF10A rereplic inconclusive and SW480 rereplic 0%.
For Brc1ccccc1-c1nnc(CSc2nncn2-c2ccccc2)o1 the results were KB-3-1 cytotox inactive, HT1080-NT tox -2%, HT1080 IDH1KD tx 1%, KB-V1 cytotox inactive, MCF10A rereplic 9% and SW480 rereplic 2%.
For CC1=CC(C)(C)NC(=S)N1c1cccc(C)c1 the results were KB-3-1 cytotox inactive, HT1080-NT tox 8.9µM*!, HT1080 IDH1KD tx 8.9µM*!, KB-V1 cytotox inactive, MCF10A rereplic inconclusive and SW480 rereplic 22%.
`Cc1ccccc1-c1nc(CN2CCC(C(=O)NCCCN3CCOCC3)CC2)c(C)o1` gave KB-3-1 cytotox inactive, HT1080-NT tox 10µM*, HT1080 IDH1KD tx -19%, KB-V1 cytotox inactive, MCF10A rereplic 8% and SW480 rereplic 12%.
For Cc1cccn2c(=O)c3cc(C#N)c(=N)n(CCCN4CCOCC4)c3nc12 the results were KB-3-1 cytotox inconclusive, HT1080-NT tox 1%, HT1080 IDH1KD tx -1%, KB-V1 cytotox inactive, MCF10A rereplic inconclusive and SW480 rereplic 4.1µM*.
`C=C(C)C(=O)NNc1ccccc1` gave KB-3-1 cytotox inactive, HT1080-NT tox 7.3µM*, HT1080 IDH1KD tx 21µM*, KB-V1 cytotox inactive, MCF10A rereplic inconclusive and SW480 rereplic inconclusive.
Screening Cc1ccc(-c2csc(-c3cc4c([nH]c3=O)CC(c3ccccc3)CC4=O)n2)cc1 (centres undefined) returned KB-3-1 cytotox 0.82µM* and KB-V1 cytotox inconclusive.
For CCC1CCCCN1C(=O)CSc1nc2c([nH]c3ccccc32)c(=O)n1C (centres undefined) the results were KB-3-1 cytotox inactive, HT1080-NT tox 9%, HT1080 IDH1KD tx 3%, KB-V1 cytotox 23µM*, MCF10A rereplic 1% and SW480 rereplic -4%.
For Cc1nc(Nc2nc(-c3ccccc3)cc(=O)[nH]2)nc2ccccc12 the results were KB-3-1 cytotox inconclusive, HT1080-NT tox inconclusive, HT1080 IDH1KD tx 18µM*, KB-V1 cytotox inconclusive, MCF10A rereplic inconclusive and SW480 rereplic inconclusive.
For CCc1cccc(C)c1NC(=O)CCS(=O)(=O)c1ccc2c(c1)oc(=O)n2C the results were KB-3-1 cytotox inactive and KB-V1 cytotox inactive.
O=[N+]([O-])c1ccc(-n2nnnc2-c2ccccc2)cc1 was read as KB-3-1 cytotox inactive, HT1080-NT tox 2%, HT1080 IDH1KD tx 4%, KB-V1 cytotox inactive, MCF10A rereplic inconclusive and SW480 rereplic -105%.
For Nc1c(N=Nc2ccccc2F)c(=O)[nH]n1-c1ccccc1 the results were KB-3-1 cytotox inactive, HT1080-NT tox -14%, HT1080 IDH1KD tx -4%, KB-V1 cytotox inactive, MCF10A rereplic 12% and SW480 rereplic -2%[9.22 µM].

High-throughput results deposited in PubChem BioAssay by National Center for Advancing Translational Sciences (NCATS).
